Laboratory results taken from PubChem BioAssay (NCI).
Compounds without any hit were thinned out: in the full panel of roughly 83,000, 20% have a hit.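 Negative percent growth values reflect cell death: -40 means 40% of the cells present at the start died, and -100 means all died.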 Unmarked numbers belong to inactive results. Calls of active or inactive are those of the source. The calls were made as follows: active = growth percent below 10; inactive = the rest.

Columns and labels:
Experiment in all cases: NCI-60 one-dose screen, 48 h (100 = growth as untreated, 0 = no growth, -100 = all killed)
Settings in all cases: 10 µM unless noted
[1] = system: HCT-15 colon
[2] = system: HT29 colon
[3] = system: SNB-75 CNS
[4] = system: SNB-19 CNS
[5] = system: U251 CNS
[6] = system: PC-3 prostate
[7] = system: SK-MEL-5 melanoma
[8] = system: UACC-62 melanoma
[9] = system: LOX IMVI melanoma
[10] = system: SK-MEL-28 melanoma

| SMILES | growth [1] | growth [2] | growth [3] | growth [4] | growth [5] | growth [6] | growth [7] | growth [8] | growth [9] | growth [10] |
| --- | --- | --- | --- | --- | --- | --- | --- | --- | --- | --- |
| O=C(CCc1nnc2sc(/C=C\c3ccccc3)nn12)c1nc2ccccc2[nH]1 | 99.6% | 36.8% | 87.9% | 110% | 89.1% | 77.1% | 75.9% | 103% | 75.3% | 93.3% |
| O=C1/C(=C/c2ccccc2F)CNC/C1=C\c1ccccc1F | -0.826% (active) | -35.4% (active) | 32.5% | 3.94% (active) | -85.3% (active) | 4.63% (active) | -88.4% (active) | -58.3% (active) | -83.5% (active) | -91.1% (active) |
| COc1ccc(-c2[nH]ncc2Nc2cc(OC)c(OC)c(OC)c2)cc1 | 32.2% | 26.2% | 44.6% | 34.6% | 31.1% | 33.6% | -11.3% (active) | 27.4% | 46.1% | 67.2% |
| CCCCC/C=C\C/C=C/CCCCCCCCNC(=O)Nc1ccc([N+](=O)[O-])cc1 | 78% | 60.7% | 103% | 89.6% | 51.3% | 16.3% | 103% | 68.4% | 17.4% | – |
| Cc1c(C)n(CC(O)CNC2CCCCC2C)c2ccccc12 (configuration not stated) | -16.2% (active) | -49.6% (active) | -38.7% (active) | 62% | -52.1% (active) | -24% (active) | -86.2% (active) | -84.7% (active) | -83.1% (active) | -85.2% (active) |
| CCC(C)Oc1cc(/C=N/NC(=O)c2cnn3c2NC(c2ccccc2)C3)ccc1OC (configuration not stated) | 23.9% | 15% | -12.2% (active) | 38.6% | 34.8% | 25.3% | 21.2% | 36% | 26.1% | 59.1% |
| COc1ccc(/C=C2\Oc3cc(C)c(Cl)cc3C2=O)cc1OC | 96.5% | 109% | 101% | 98.4% | 96.8% | 101% | 91.8% | 87.3% | 92.9% | – |
| O=C(c1ccccc1)C(Br)C(Br)c1cccc([N+](=O)[O-])c1 (configuration not stated) | -26.6% (active) | -42.4% (active) | 80.9% | 82.4% | 17.7% | 67.4% | 77.1% | 81.4% | -79.4% (active) | 63.6% |
| O=C(N/N=C(\CS(=O)(=O)c1ccccc1)c1cc2cc(Br)ccc2oc1=O)c1ccccc1 | 99.8% | 103% | 89.8% | 103% | 97.7% | 95.5% | 103% | 95.2% | 99.1% | 99.3% |
| CN1CCN(c2ccc3nc(-c4ccc5nc(-c6ccc(C(F)(F)F)cc6)[nH]c5c4)[nH]c3c2)CC1 | 80.4% | 29.2% | 29.6% | 74.2% | 34.7% | 30.2% | 44.2% | 67.5% | -85.8% (active) | – |
| CN1CCN(C(=O)OCCOCCOC(=O)N2CCN(C)CC2)CC1 | 96.3% | 101% | 80.8% | 104% | 103% | 90.1% | 104% | 102% | 90.9% | 105% |
| NS(=O)(=O)c1ccc(C(=O)N/N=C(\CS(=O)(=O)c2ccccc2)c2cc3cc(Br)ccc3o2)cc1 | 99.5% | 97.4% | 56.1% | 69.9% | 96.1% | 94.4% | 85.6% | 82% | 94.7% | 98.4% |
| COC(=O)c1c2c(c(C)[n+]([O-])c1C)C(=O)C=C(NCc1ccc(Cl)cc1)C2=O | -54.8% (active) | 2.63% (active) | -94.8% (active) | -23.5% (active) | -7.46% (active) | 1.07% (active) | -98.8% (active) | -65.5% (active) | -23.2% (active) | 10.6% |
| CCCCCCCC/C=C\CCCCCCCCOc1cccc(CC(=O)NCC[N+](C)(C)C)c1 | 91.7% | 48.3% | 59.1% | 60.1% | 46.2% | 36.4% | 90.8% | 80.8% | 89% | 99.6% |
| COc1ccc(OC2=CC(=O)c3ccc(C)nc3C2=O)cc1 | 76.1% | 102% | 53.4% | 87.7% | 96.4% | 85.2% | 83.5% | 83.6% | 75.6% | 93.5% |
| O=S(=O)(Nc1ccc(Cl)c(Cl)c1)c1ccc(-c2cnc(C3CC3)o2)cc1 | 23.9% | 10.2% | -3.4% (active) | 30.9% | 22.1% | 14.2% | 25% | 26.8% | 45.6% | 58.3% |
| O=C1Nc2ccc(Cl)cc2/C1=N/N=C(c1ccccc1)c1ccccc1 | 87.2% | 98.3% | 74.5% | 62.7% | 94.5% | 86.2% | 99% | 84.6% | 87.5% | 117% |
| COc1cc(/C=C2\C(=O)N(c3c(Cl)cccc3Cl)c3ccccc32)cc(OC)c1O | 30.7% | 22.6% | 61.7% | 52.4% | 22.4% | 15.2% | 32.3% | 47.5% | 2.06% (active) | 58.8% |
| O=C1CCC(N2Cc3c(C#CCCCNC(=O)c4cc5c(o4)C(=O)c4ccccc4C5=O)cccc3C2=O)C(=O)N1 (configuration not stated) | 76% | -15.4% (active) | -98.7% (active) | -8.73% (active) | -27.7% (active) | 4.79% (active) | -99.2% (active) | -84.4% (active) | -88.3% (active) | -22.9% (active) |
| COc1ccc(-c2cc(=O)oc3c4c(ccc23)OCN(Cc2ccc(F)cc2)C4)cc1 | 64.3% | 42.4% | 69.7% | 72.2% | 59% | 54.9% | 3.99% (active) | 61.6% | 73% | 83.4% |
| OB(O)c1ccccc1 | 102% | 101% | 101% | 114% | 101% | 101% | 113% | 109% | 101% | 117% |
| O=C(Nc1ccccc1)Oc1cccc2cccnc12 | 74.5% | 28.5% | 83% | 99.3% | 70.5% | 70.1% | 96.9% | 108% | 61% | 97.6% |
| CCCCCCCCCCCCCCCC[N+]1(C)CCOCC1 | 40.4% | 1.36% (active) | 11.7% | -29.1% (active) | -84.8% (active) | -52% (active) | 40% | 46.9% | -79% (active) | 86% |
| C=C1CC[C@@H]2[C@@](C)(CCC[C@]2(C)C(=O)O)[C@@H]1CC[C@H](CO)CCO | 108% | 104% | 94.8% | 101% | 102% | 99.7% | 112% | 99.2% | 99.1% | 105% |
| Cc1cc(C)c(S(=O)O)c(C)c1 | 111% | 100% | 86.6% | 102% | 105% | 94.6% | 105% | 102% | 93.9% | 113% |
| O=C(NC1CC1)c1cc2n(n1)CC(c1ccccc1)N2 (configuration not stated) | 95.3% | 107% | 91.2% | 100% | 102% | 98.8% | 99.4% | 88.4% | 98.3% | 107% |
| COc1cc2cc(Oc3ccc(NC(=O)Nc4cccc(C(F)(F)F)c4)cc3)c(C)nc2cc1OCCN1CCCCC1 | -81.9% (active) | -81.7% (active) | -70.3% (active) | -55.1% (active) | -82.4% (active) | -54.6% (active) | -94.1% (active) | -74.2% (active) | -94.3% (active) | -92.1% (active) |
